Data taken from ChEMBL document CHEMBL3988442, “University of Dundee, Small-Polar-MMV Screening Library” (2021).
About 13,000 (27%) of roughly 48,000 compounds showed an effect of 50% or more. The list shows a part of the results.

These compounds were tested on Wolbachia pipientis (assay: Anti-Wolbachia Cell-Based Screen). Details: 5 µM.
Type: functional
Set-up: scale not given: in the data most compounds retested in dose-response had high values
`CCN(CC)CC[C@H]1CN(C(=O)C2CCC2)CC[C@H]1CC(=O)O` was tested, and the “Percent Effect” value was -6.679%.
In the case of `Cc1nc(C)c(CN2CCOC[C@H](Oc3cnccn3)C2)s1`, the “Percent Effect” value was -6.668%.
`CC(C)OCCCNC(=O)CS(=O)(=O)Cc1ccc(C(C)(C)C)cc1` was tested, and the “Percent Effect” value was 103.7%.
For `O=C(Nc1cccc(F)c1)NC1CCN(Cc2ccncc2)CC1`, the “Percent Effect” value was -11.06%.
`CN(CCNC(=O)N1CCCC1)C(=O)OC(C)(C)C` was tested, and the “Percent Effect” value was -14.2%.
For `COc1c(C)cnc(CNC(=O)CCc2nc3ccccc3[nH]2)c1C`, the “Percent Effect” value was 4.531%.
For `Cc1ncc(-c2ccnc(NCCO)n2)c(C2CCCCC2)n1`, the “Percent Effect” value was 70.45%.
For `CN1CCCC2(CCN(C(=O)Cc3cc4c(cc3Cl)OCCO4)C2)C1=O` (stereo not drawn), the “Percent Effect” value was -11.77%.
With `CC(C)c1ncc(CN2C[C@@H](CN3CCCN(C)CC3)[C@@H](CO)C2)cn1` the “Percent Effect” value was -6.838%.
In the case of `O=C(NCc1nnnn1-c1ccccc1)c1ccc(C2CCCO2)s1` (stereo not drawn), the “Percent Effect” value was 107.3%.
With `CCc1c(NCc2ccc(F)cc2)cnn1CC(C)C` the “Percent Effect” value was 0.9512%.
`CC(C)Cc1ncc2c(n1)CN(c1nccc(NC(C)C)n1)C2` was tested, and the “Percent Effect” value was -6.813%.
For `Cn1cc(-c2cc(C(F)F)n3nc(CCC(=O)O)nc3n2)cn1`, the “Percent Effect” value was 133.7%.
With `CC(C(=O)N(C)Cc1ccc(Br)o1)n1cccn1` (stereo not drawn) the “Percent Effect” value was 0.6222%.
For `CC(C)C(=O)N1CCC(C2C(=O)Nc3ccccc32)CC1` (stereo not drawn), the “Percent Effect” value was -15.74%.
`COc1cccc(S(=O)(=O)N2CCn3cnc(COCC4CC4)c3C2)c1` was tested, and the “Percent Effect” value was -6.989%.
`COC(=O)c1cc(CN2CCC(c3noc(C)n3)CC2)c(C)s1` was tested, and the “Percent Effect” value was 83.77%.
`COCCCC1(C(=O)O)CCCN(Cc2ccccc2C)C1` (stereo not drawn) was tested, and the “Percent Effect” value was -5.241%.
In the case of `COc1ccc(CN(CC2CCCO2)C(=O)CN2CCCCC2=O)cc1` (stereo not drawn), the “Percent Effect” value was 3.552%.
For `CS(=O)(=O)NCCNC(=O)C1(c2cccc(Cl)c2)CC1`, the “Percent Effect” value was 8.855%.
With `COc1ccc(-c2ccccc2CN)c(OC)c1` the “Percent Effect” value was -11.71%.
`COC1CCN(C(=O)C2CC(=O)N(c3ccccc3Br)C2)CC1` (stereo not drawn) was tested, and the “Percent Effect” value was -10.75%.
In the case of `Cc1noc(C2(C)CCN(C(=O)C(C)C)CC2)n1`, the “Percent Effect” value was 126.4%.
`COCC(=O)N1CC[C@H]2C[C@H](c3nnc(C4CC4)o3)O[C@@H]2C1` was tested, and the “Percent Effect” value was 59.46%.
For `CCn1cc(S(=O)(=O)N2CCC(C3CCCCN(C)C3=O)CC2)c(C)n1` (stereo not drawn), the “Percent Effect” value was 91.1%.
For `Cc1csc(C2CCCCN2C(=O)CN(C)C2CC2)n1` (stereo not drawn), the “Percent Effect” value was 3.375%.
With `COc1ccc(-n2ncc(C(C)NCc3cnc(SC)nc3)c2C)cc1` (stereo not drawn) the “Percent Effect” value was 30.41%.
With `O=C(c1cc[nH]n1)N1CCc2c(nc(N3CCCCC3)[nH]c2=O)C1` the “Percent Effect” value was 120.1%.
With `Cc1ccc(O)c(C(=O)NCCCS(=O)(=O)Cc2ccccc2)c1` the “Percent Effect” value was -4.048%.
For `CN(C)CCN1CCC2(CCN(C(=O)c3cccc(F)c3)CC2)C1=O.O=C(O)C(F)(F)F`, the “Percent Effect” value was 96.95%.
In the case of `CC(=O)N(C)CC(=O)NCC1(c2c(F)cccc2F)CCCC1`, the “Percent Effect” value was 20.23%.
With `CN1CCN(C)C2(CCN(C(=O)CC(F)(F)F)CC2)C1=O` the “Percent Effect” value was 104%.
For `CC(C)(C)S(=O)(=O)c1ccc(N2CCN(c3ccccc3)CC2)nn1`, the “Percent Effect” value was 15.82%.
For `CC(=O)N1CCCC1c1nc(N(C)C)ncc1-c1ccccc1` (stereo not drawn), the “Percent Effect” value was 120.4%.
`Cc1cc(C)c2c(c1)NC(=O)C2CC(=O)O` (stereo not drawn) was tested, and the “Percent Effect” value was 18.62%.
With `c1cc2ccc(N3CCN(Cc4ccc5c(c4)OCO5)CC3)nc2[nH]1` the “Percent Effect” value was -12.23%.
`CC(C)CS(=O)(=O)Nc1ccc2c(c1)OCC(C)(C)C(=O)N2C` was tested, and the “Percent Effect” value was 141.6%.
For `COc1ccc(CNC(=O)c2nn(C)c3c2CS(=O)(=O)CC3)cc1OC`, the “Percent Effect” value was -2.523%.
With `c1ccc(N2CCC(NCc3cccc4cn[nH]c34)C2)cc1` (stereo not drawn) the “Percent Effect” value was 2.833%.
With `COc1c(Br)cccc1CCNC(=O)c1csnn1` the “Percent Effect” value was -2.024%.
`COC(=O)CCCC(=O)N(C)CC1Cc2ccccc2CN1C` (stereo not drawn) was tested, and the “Percent Effect” value was -6.642%.
`NS(=O)(=O)CC1CCN(c2ncccc2C(F)(F)F)CC1` was tested, and the “Percent Effect” value was -0.5729%.
`NC(=O)CN1CCC(C(=O)NCCc2nc(-c3ccccc3)cs2)CC1` was tested, and the “Percent Effect” value was 3.799%.
In the case of `CN(C(=O)CSc1ccccn1)C1CCCN(CCc2ccccc2)C1` (stereo not drawn), the “Percent Effect” value was -2.321%.
With `CC(C)c1noc(C(C)N2CCN(Cc3noc(C(C)(C)C)n3)CC2)n1` (stereo not drawn) the “Percent Effect” value was 117.7%.
For `c1ccc(OCCCNCCn2cccn2)cc1`, the “Percent Effect” value was 7.776%.
For `O=C(Cn1cnc2cc3c(cc21)OCCCO3)NC1CCCC1`, the “Percent Effect” value was 88.37%.
`Cc1nnc(NCc2ccc(F)cc2)o1` was tested, and the “Percent Effect” value was 4.213%.
For `CCCS(=O)(=O)CCN1CCOC(c2ccsc2)C1` (stereo not drawn), the “Percent Effect” value was -6.167%.
For `CN(CCO)Cc1cc(=O)n2cc(Br)ccc2n1`, the “Percent Effect” value was 0.309%.
In the case of `CCOC(=O)NC1CCCN(c2cncc(Br)c2)C1` (stereo not drawn), the “Percent Effect” value was -1.321%.
In the case of `CCOCC(=O)N(C)c1ccc(F)c(Cl)c1`, the “Percent Effect” value was 11.18%.
With `CC1CCN(CCCNS(=O)(=O)c2cc(F)cc(F)c2)CC1.Cl` the “Percent Effect” value was -12.88%.
